# According to PubChem BioAssay AID504376 (National Center for Advancing Translational Sciences (NCATS), 2011):
# The source made the active and inactive calls. No rule for the calls is given here.
# Experiment: Clonogenic survival assay for Identifying a Potential Treatment of Ataxia-Telangiectasia:SAR for Probe
# Conditions: ATM-null F2111 fibroblasts, NCS clonogenic survival, 14 d
# Source text: NIH Chemical Genomics Center [NCGC] NIH Molecular Libraries Probe Centers Network [MLPCN] MLPCN Grant: MH089030-01 Assay Submitter (PI): Wei Zheng and Yosef Shiloh Ataxia-telangiectasia (A-T) is a devastating and progressive disease for which, there is no cure. Although A-T is a multisystem disease, it is stereotyped characterized by its neurological symptoms such as truncal ataxia, due to cerebellar cortical degeneration of the Purkinje and granule cells. Other symptoms of A-T are telangiectasias (dilated blood vessels), primary immunodeficiency, marked sensitivity to ionizing radiation (IR), chromosomal instability and predisposition to cancer. The underlying genetic cause of A-T is null mutations in the ATM (A-T mutated) gene. ATM is a nuclear serine/threonine kinase that functions as a master regulator of the cellular responses to double strand breaks (DSBs) in the DNA. Upon activation by DSBs, ATM phosphorylates a plethora of downstream targets, including KAP-1 on […]. KAP-1 phosphorylation occurs shortly in response to DSBs and mediates global chromatin relaxation, which facilitates DSB repair. To screen for small molecules that will compensate for the loss of ATM in cells derived from A-T patients, we monitored KAP-1 phosphorylation as a readout for ATM-like activity using an AlphaLISA assay. Active compounds should protect the A-T cells from the damage by NCS treatment and form normal colonies.
# ATM null (F2111) cells are treated with various doses of the radiomimetic drug neocarzinostatin (NCS) and plated at densities of 200-5000 cells/[…]. 24 hr later the cells were either treated or not treated with Rottlerin, and 30 min later NCS was added for an additional 30 minutes. Then the medium was replaced with fresh medium and plates were incubated for 14 days until colonies could be visualized. After fourteen days, the cultures are fixed and stained and colonies scored manually. Colony survival in absence of NCS was normalized to 100% survival for each compound concentration.
structure (smiles),measurement,setting,value
CC(=O)c1c(O)c(C)c(O)c(Cc2c(O)c3c(c(C(=O)/C=C/c4ccccc4)c2O)OC(C)(C)C=C3)c1O,survival,"at 30 µM, stronger effect = higher value",43% (active)
same,survival,"measured here: 10 ng/ml NCS, no compound",35%
same,survival,"measured here: 20 ng/ml NCS, at 30 µM, stronger effect = higher value",33%
same,survival,"measured here: 40 ng/ml NCS, at 30 µM, stronger effect = higher value",15%
